# Source: PubChem BioAssay (NCATS)
# Results filed as inconclusive are left out. A call without a number means that no potency is given here. A number with no mark means an inactive call. Calls of active or inactive are those of the source. Calls follow the shape of the dose curve; as a rule, active = well fitted inhibition curve with a large enough effect; inconclusive = small, poorly fitted or top-dose-only effect; inactive = flat fitted curve, though single readings scatter.
# Molecular target: Phospholipid hydroperoxide glutathione peroxidase GPX4 (Homo sapiens) (UniProt P36969)
# Assay: Primary qHTS Assay for Inhibitors of Recombinant Selenoprotein Glutathione Peroxidase 4 (GPX4) (AID 1845192); also: nearly all actives have a fitted effect of over 65% in size
# Details: recombinant GPX4, GR-coupled NADPH fluorescence, 15 min; series mostly up to 50 µM; activity change, negative = inhibition: at the top concentration
# Outline: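 GR-coupled readout: 100 nM GR, 1 mM GSH, 0.5 mM NADPH; NADPH fluorescence (ex 340/em 450 nm) read at t=0 and after 15 min RT. GPX4 200 nM, preincubated 30 min with compound; substrate 0.5 mM CHP.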
# Chain of Phospholipid hydroperoxide glutathione peroxidase GPX4 (Homo sapiens) (P36969 whole entry, looked up): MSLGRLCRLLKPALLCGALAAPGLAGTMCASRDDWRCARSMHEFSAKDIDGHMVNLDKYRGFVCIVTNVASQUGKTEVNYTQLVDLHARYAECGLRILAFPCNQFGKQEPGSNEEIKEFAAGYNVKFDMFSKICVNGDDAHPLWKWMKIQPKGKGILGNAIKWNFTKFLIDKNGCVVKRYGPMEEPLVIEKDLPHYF
Structure (SMILES),Potency,"activity change, negative = inhibition",outcome
CN(C)S(=O)(=O)c1ccc2c(c1)/C(=C/c1cc3c([nH]1)CCCC3)C(=O)N2,inactive,–,–
O=C(O)C1=CCNCC1,–,3.16%,–
CN1C2CCC1CC(OC(c1ccccc1)c1ccccc1)C2 (stereo not drawn),–,1.46%,–
CNc1cc(NS(=O)(=O)c2ccc(N)cc2)nc(NC)n1,–,-6.25%,–
CN1CCc2cc(Cl)c(O)cc2[C@@H](c2ccccc2)C1,–,–,inactive
N#Cc1cc([N+](=O)[O-])c2sc(C(N)=O)[n+]([O-])c2c1,–,-7.93%,–
N=S(=O)(O)Cc1noc2ccccc12,–,–,inactive
CC(=O)[C@H]1CCC2C3CC=C4C[C@@H](OS(=O)(=O)O)CC[C@]4(C)C3CC[C@@]21C (stereo partly drawn),–,-4.31%,–
c1ccc(C2CN3CCSC3=N2)cc1 (stereo not drawn),inactive,–,–
O=c1[nH]c2ccccc2c2ccccc12,–,-10.8%,–
O=C1NC(=O)c2cc(Nc3ccccc3)c(Nc3ccccc3)cc21,–,–,inactive
CNC(=O)c1cc2c(cn1)[nH]c1ccccc12,–,2.86%,–
CCCCCCCCCCCCCCCCCCOC[C@H](COP(=O)([O-])OCC[N+](C)(C)C)OC,–,-0.535%,–
O=[N+]([O-])c1cccc2c(Br)[nH]nc12,–,–,inactive
O=C(O)CCC(=O)N1CCCC1C(=O)O (stereo not drawn),–,–,inactive
CC1=C(C(=O)O)N2C(=O)[C@@H](NC(=O)C(N)C3=CCC=CC3)[C@H]2SC1 (stereo partly drawn),–,1.05%,–
NC(N)=NC(N)=Nc1ccccc1,–,-1.49%,–
CC(C)NCC(O)COc1ccc(CC(N)=O)cc1 (stereo not drawn),–,-1.85%,–
Cc1nc(N=Nc2cc(S(=O)(=O)O)c3cc([N+](=O)[O-])cc(S(=O)(=O)O)c3c2)c(COP(=O)(O)O)c(C=O)c1O,–,–,inactive

Structure (SMILES),Potency,"activity change, negative = inhibition",outcome
COC1(C2=NCCN2)COc2ccccc2O1 (stereo not drawn),–,-21%,–
CN(C)CCCc1cc(C(=O)Nc2ccc(-c3ccncc3)cc2)ccc1O,–,–,inactive
CCCCCCC/C=C\CCCCCCCCC(=O)O,–,-21.4%,–
Nc1ncnc2c1ncn2C1CCCO1 (stereo not drawn),–,–,inactive
CC(C)(C)NCC(O)COc1cccc2[nH]c(=O)[nH]c12 (stereo not drawn),–,3.47%,–
OC[C@H]1O[C@@H](n2cnc3cncnc32)[C@H](O)[C@@H]1O,–,-13.8%,–
CCCCCC[C@@H]([C@@H](C)O)n1cnc2c(N)ncnc21,–,-3.12%,–
Cc1cc(Cn2cnc3c2C[C@@H](C(=O)O)N(C(=O)C(c2ccccc2)c2ccccc2)C3)ccc1N,–,0.453%,–
CCCCCCCCCC[Si](C)(C)CCC(=O)NC(Cc1ccc(C)cc1)c1ccccc1 (stereo not drawn),–,–,inactive
O=C(O)C1=CCCN(CCON=C(c2ccccc2)c2ccccc2)C1,–,–,inactive
CCCCS(=N)(=O)CC[C@H](N)C(=O)O (stereo partly drawn),–,–,inactive
CC(C)(C)c1cc(/C=C(\C#N)C(N)=S)cc(C(C)(C)C)c1O,–,–,inactive
COC(=O)C(N)Cc1ccc(Cl)cc1 (stereo not drawn),–,–,inactive
N=C(N)SCCN,–,–,inactive
COc1ccccc1N1CCN(CCCNc2c(C)c(=O)n(C)c(=O)n2C)CC1,–,–,inactive
O=C(c1ccc2c(c1)OCCO2)N1CCCCC1,–,–,inactive
COc1ccc2c(c1)c(CC(=O)O)c(C)n2Cc1ccc(Cl)cc1,–,–,inactive
Cc1cc2c(cc1Cl)N(C(=O)Nc1ccnc3ccccc13)CC2,–,-24.7%,–
Nc1ccc(-c2ccc3ccccc3n2)cc1,–,-30.1%,–
